Experimental data from the supplement of paper PMC6555819.

Experiments:
Assay in all cases: PBM binding z-score (relative to random genomic background probes); higher = stronger binding; sequences stand for … in GC…GCGATTGACAGCGTAGAATGAAGG
[1] = test system: PPARg:RXRa IVT, anti-PPARg (NR concentration 270 nM, RXRa partner concentration 90 nM)
Outline: (§1)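 Probes were double-stranded and carried 34-nt variable regions with direct-repeat seeds, single-nucleotide variants, half-site ablations and random human genomic background sequences, printed on custom Agilent 4×180K protein-binding microarrays. Arrays were incubated 1 h with ligand-free nuclear receptor dimers in PBS pH 7.4, 2% milk, 0.02% Triton X-100, 1 mM DTT, 0.2 mg/mL BSA and 0.4 mg/ml salmon testes DNA. Antibodies against each partner (one per run) detected binding, and scanned fluorescence was regression-normalized. Binding z-scores use the random background probes as reference.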

[2] = test system: PPARg DBDmut:RXRa IVT, anti-PPARg (DBD mutation: PPARg1 K132A/R137A, NR concentration 270 nM, RXRa partner concentration 90 nM)
Outline: as §1

[3] = test system: PPARg DBDmut IVT, anti-PPARg (DBD mutation: PPARg1 K132A/R137A, NR concentration 270 nM)
Outline: as §1

[4] = test system: PPARg homodimer (NR concentration 180 nM)
Outline: as §1

[5] = test system: PXR:RXRa (NR concentration 270 nM, RXRa partner concentration 90 nM)
Outline: as §1

[6] = test system: PXR homodimer (NR concentration 270 nM)
Outline: as §1

[7] = test system: RARa:RXR (NR concentration 270 nM, RXRa partner concentration 90 nM)
Outline: as §1

[8] = test system: RARa homodimer (NR concentration 270 nM)
Outline: as §1

[9] = test system: RARb:RXRa (NR concentration 270 nM, RXRa partner concentration 90 nM)
Outline: as §1

[10] = test system: RARb homodimer (NR concentration 270 nM)
Outline: as §1

Sequence | PBM binding z-score [1] | PBM binding z-score [2] | PBM binding z-score [3] | PBM binding z-score [4] | PBM binding z-score [5] | PBM binding z-score [6] | PBM binding z-score [7] | PBM binding z-score [8] | PBM binding z-score [9] | PBM binding z-score [10]
CGAACTAGGTCAAGGCCAGTGAATCTCCGCACGC | 8.42 | 3.5 | 2.31 | 1.99 | 1.35 | -0.029 | 2.32 | 0.0978 | 4.11 | 3.35
CGTCCAAGGTCATTGGAGGTCAGTGAAGACAGAT | 4.79 | 0.319 | -0.697 | 5.59 | 7.17 | 8.63 | 6.25 | 2.43 | 5.56 | 5.54
GATACAGGGTCAGCTACAGGCCAGAGTATGGAAA | 2.25 | 0.112 | -0.146 | 1.47 | 2.17 | -0.273 | 3.3 | 0.244 | 4.02 | 2.99
CCTAGCAGGCCAATCTAGGTCACTCAAGGCTTGA | 5.19 | -0.0838 | -0.865 | 0.707 | 1.51 | -0.261 | 1.37 | -0.161 | 2.02 | 2.68
ACTTACGGCTCAACGAGGTTATAGCACGCGTATA | 0.0544 | 0.327 | 0.825 | 0.463 | 0.645 | 0.358 | 0.812 | -0.139 | 0.165 | 0.526
CGAACAAGGTCATCCAGGACAGTGAATACATTGA | 5.07 | 3.54 | 2.64 | 3.58 | 5.44 | 7.22 | 5.39 | 2.04 | 5.19 | 4
AATACAGGGTAACTAGGCCAGAGTAGGTACGAAT | 4.67 | 1.24 | 0.826 | 0.854 | -0.078 | 0.0219 | -0.00374 | 0.0183 | 0.804 | 0.549
TAGCCTAGGTCATACAGGGGCCAGTATAGAAAGC | 2.89 | 0.2 | -0.11 | 1.83 | 2.1 | -0.101 | 3.56 | 0.204 | 3.91 | 3.38
TCTGCTAGGTCAACGTTGGTCAGCTAATCTGCTA | 4.38 | -0.219 | 0.673 | 0.191 | 1.56 | -0.62 | 2.22 | -1.27 | 4.03 | 3.31
TGTCAACGTTCAAAGGTAACGTAAGTATCCACAC | 1.78 | 0.941 | 0.758 | 0.252 | 0.578 | -0.0241 | 1.36 | 0.107 | 1.46 | 1
CCTACTGGGCCTAAGGTCATTGATTCCAATGCTC | 3.86 | -0.629 | -0.793 | 2.07 | 3.7 | 1.98 | 3.54 | 0.174 | 3.15 | 3.54
CGTCAAAGTTCAACTGAGGTAACGTAAAGCACGC | 2.31 | 0.285 | 0.242 | 3.03 | 5.86 | 4.5 | 4.36 | 1.6 | 5.41 | 4.06
TCTTGTAGGTCAATAGAGGTTAAGAAAGTGCGCT | 7.76 | 2.66 | 2.4 | 2.69 | 5.67 | 0.719 | 4.2 | 1.13 | 4.09 | 3.81
ATCGAAAGGTCGAAGGTGAGCATACCCACCCGAA | 2.39 | 0.377 | 0.499 | 1.46 | 3.16 | 0.092 | 4.44 | 0.708 | 3.86 | 3.01
CCGACTGGGGCAAGGTCACCATAACGCACAGCCA | 4.62 | 0.00337 | -0.825 | 2.64 | 3.25 | 0.544 | 3.76 | 0.752 | 4.25 | 4.23
ACTAGTTGGTCAGCTGAGGTCACACCCAATTCGG | 2.55 | 1.1 | 0.595 | 2.35 | 5.14 | 1.25 | 4.27 | 0.354 | 3.57 | 4.33
ACTTACGGGTCTACGAGGTTATAGCACGCGTATA | 0.458 | 0.196 | 0.723 | 0.507 | 1.03 | 0.544 | 1.28 | 0.676 | 0.688 | 0.753
ATATGTAGGTTACCTGGGGTCATTCAGACTAGGC | 7.26 | 2.71 | 1.81 | 2.87 | 6.79 | 4.76 | 5.89 | 0.968 | 3.18 | 4.13
ATATGTAGGTTACATCCGGGTCATCCAGGCTATG | 7.51 | 3.31 | 2.5 | 2.45 | 3.45 | 1.14 | 3.67 | 0.961 | 2.3 | 3.26
AATACAGGGTCACGAGGCCAGAGTAGGTACGAAT | 5.74 | 2.21 | 2.16 | 3.03 | 4.43 | 0.257 | 5.27 | 1.39 | 5.07 | 4.14
GGAACGAGGGCAAAGTTCATAGCATCTGTCGACG | 6.1 | 0.354 | -0.0901 | 3.42 | 5.81 | 4.46 | 6.65 | 0.559 | 4.01 | 3.75
TCTAGTTGGTCACGGAGGTCACAAACGACGGGTA | 3.96 | 0.857 | 0.878 | 2.5 | 4.3 | 1.25 | 4.32 | 1.68 | 3.66 | 4.21
ATTTGTAGGTTACATCCGGGTCATTCAGGCTATG | 6.29 | 3.31 | 2.1 | 3.38 | 4.12 | 4.01 | 4.19 | 2.72 | 2.77 | 3.43
ACTCGGATGACAAAGGTCAGAGCTACGCCAGTGA | 2.58 | 0.403 | 0.346 | 3.31 | 3.68 | 0.135 | 4.51 | 1.18 | 4.12 | 3.9
